# Data published in the supplement of paper PMC10849652.
# The full data set covers some 7,900 targets. This sample favours those with a hit. About 0.6% of all pairs of compound and target were hits. Unmarked numbers belong to inactive results.
# Assays:
# Assay in all cases: log2 fold change, soluble protein after heating vs DMSO (PISA); higher = thermal stabilisation; K562 cells, 10 uM, 30 min; active = over 0.2 and 3.5 SD of the protein, either way, in both replicates (recomputed)
# saracatinib = compound: CN1CCN(CCOc2cc(OC3CCOCC3)c3c(Nc4c(Cl)ccc5c4OCO5)ncnc3c2)CC1 [saracatinib]
# In short: (§1)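 Aliquots of K562 cells (2×10^6 cells/mL) treated with 10 μM compound for 30 min were heated for 3 min over 48°C-58°C. After pooling and extraction in PBS with 0.5% NP-40 at 4°C, soluble protein from a 21,000xg, 90 min spin was quantified by TMTpro 16plex LC-MS/MS with channel sums equalised. Thermal stability is expressed against control samples, from duplicates, as a log2 fold change.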
# sotrastaurin = compound: CN1CCN(c2nc(C3=C(c4c[nH]c5ccccc45)C(=O)NC3=O)c3ccccc3n2)CC1 [sotrastaurin]
# In short: as §1
# alvocidib = compound: CN1CC[C@H](c2c(O)cc(O)c3c(=O)cc(-c4ccccc4Cl)oc23)[C@H](O)C1 [alvocidib]
# In short: as §1
# Tubastatin A = compound: CN1CCc2c(c3ccccc3n2Cc2ccc(C(=O)NO)cc2)C1 [Tubastatin A]
# In short: as §1
# [1] = compound: CNC(=O)C1=CC=CC=C1NC2=NC(=NC=C2Cl)NC3=C(C=C(C=C3)N4CCOCC4)OC
# In short: as §1
# defactinib = compound: CNC(=O)c1ccc(Nc2ncc(C(F)(F)F)c(NCc3nccnc3N(C)S(C)(=O)=O)n2)cc1 [defactinib]
# In short: as §1
# rucaparib = compound: CNCc1ccc(-c2[nH]c3cc(F)cc4c3c2CCNC4=O)cc1 [rucaparib]
# In short: as §1
# [2] = compound: CNc1nc(-c2ccc3c(N)n[nH]c3c2)cc(N2C[C@@H](C(=O)NC3CCCCC3)CC[C@H]2C)n1
# In short: as §1
# encorafenib = compound: COC(=O)N[C@@H](C)CNc1nccc(-c2cn(C(C)C)nc2-c2cc(Cl)cc(NS(C)(=O)=O)c2F)n1 [encorafenib]
# In short: as §1
# [3] = compound: COC(=O)[C@H](CCSC)NC(=O)C1=C(C=C(C=C1)NC[C@H](CS)N)C2=CC=CC=C2
# In short: as §1
# [4] = compound: COC1=CC=C(C=C1)CN2C=CC3=C2C=C(C=C3)C(=O)NO
# In short: as §1
# filanesib = compound: CON(C)C(=O)N1N=C(c2cc(F)ccc2F)S[C@@]1(CCCN)c1ccccc1 [filanesib]
# In short: as §1
# zotarolimus = compound: CO[C@H]1C[C@@H]2CC[C@@H](C)[C@@](O)(O2)C(=O)C(=O)N2CCCC[C@H]2C(=O)O[C@H]([C@H](C)C[C@@H]2CC[C@H](n3cnnn3)[C@H](OC)C2)CC(=O)[C@H](C)/C=C(\C)[C@@H](O)[C@@H](OC)C(=O)[C@H](C)C[C@H](C)/C=C/C=C/C=C/1C [zotarolimus]
# In short: as §1
# idasanutlin = compound: COc1cc(C(=O)O)ccc1NC(=O)[C@@H]1N[C@@H](CC(C)(C)C)[C@](C#N)(c2ccc(Cl)cc2F)[C@H]1c1cccc(Cl)c1F [idasanutlin]
# In short: as §1
# alisertib = compound: COc1cc(Nc2ncc3c(n2)-c2ccc(Cl)cc2C(c2c(F)cccc2OC)=NC3)ccc1C(=O)O [alisertib]
# In short: as §1
# [5] = compound: COc1cc2nc(-c3cc(F)ccc3O)nc(N[C@@H]3CNC[C@H]3C(C)(C)O)c2cc1OC
# In short: as §1
# gefitinib = compound: COc1cc2ncnc(Nc3ccc(F)c(Cl)c3)c2cc1OCCCN1CCOCC1 [gefitinib]
# In short: as §1
# [6] = compound: COc1cccc2cc(-c3nc([C@H]4CC[C@H](C(=O)O)CC4)n4ncnc(N)c34)[nH]c12
# In short: as §1
# lapatinib = compound: CS(=O)(=O)CCNCc1ccc(-c2ccc3ncnc(Nc4ccc(OCc5cccc(F)c5)c(Cl)c4)c3c2)o1 [lapatinib]
# In short: as §1
# pictilisib = compound: CS(=O)(=O)N1CCN(Cc2cc3nc(-c4cccc5[nH]ncc45)nc(N4CCOCC4)c3s2)CC1 [pictilisib]
# In short: as §1
# Sequence of UniProt O43823 (O43823 whole entry, looked up): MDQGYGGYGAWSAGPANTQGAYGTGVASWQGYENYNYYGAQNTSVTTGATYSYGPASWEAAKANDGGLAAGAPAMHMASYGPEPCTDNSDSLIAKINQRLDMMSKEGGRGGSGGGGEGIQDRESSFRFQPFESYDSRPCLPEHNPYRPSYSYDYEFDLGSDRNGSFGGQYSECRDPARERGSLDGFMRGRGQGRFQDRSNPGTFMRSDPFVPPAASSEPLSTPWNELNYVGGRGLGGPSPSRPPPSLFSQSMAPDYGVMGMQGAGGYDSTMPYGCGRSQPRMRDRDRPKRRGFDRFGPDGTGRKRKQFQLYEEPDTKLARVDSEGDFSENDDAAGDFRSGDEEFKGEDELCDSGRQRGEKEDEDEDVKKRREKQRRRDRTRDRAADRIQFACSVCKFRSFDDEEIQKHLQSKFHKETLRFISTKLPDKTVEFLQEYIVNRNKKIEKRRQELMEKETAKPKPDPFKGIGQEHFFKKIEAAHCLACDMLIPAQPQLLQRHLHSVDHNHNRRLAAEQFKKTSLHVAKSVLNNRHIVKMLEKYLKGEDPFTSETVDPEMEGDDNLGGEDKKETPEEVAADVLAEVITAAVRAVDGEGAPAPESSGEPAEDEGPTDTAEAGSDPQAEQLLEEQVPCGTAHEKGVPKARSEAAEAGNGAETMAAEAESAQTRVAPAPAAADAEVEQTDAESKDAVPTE
# Sequence of UniProt Q01484 (Q01484 whole entry, looked up): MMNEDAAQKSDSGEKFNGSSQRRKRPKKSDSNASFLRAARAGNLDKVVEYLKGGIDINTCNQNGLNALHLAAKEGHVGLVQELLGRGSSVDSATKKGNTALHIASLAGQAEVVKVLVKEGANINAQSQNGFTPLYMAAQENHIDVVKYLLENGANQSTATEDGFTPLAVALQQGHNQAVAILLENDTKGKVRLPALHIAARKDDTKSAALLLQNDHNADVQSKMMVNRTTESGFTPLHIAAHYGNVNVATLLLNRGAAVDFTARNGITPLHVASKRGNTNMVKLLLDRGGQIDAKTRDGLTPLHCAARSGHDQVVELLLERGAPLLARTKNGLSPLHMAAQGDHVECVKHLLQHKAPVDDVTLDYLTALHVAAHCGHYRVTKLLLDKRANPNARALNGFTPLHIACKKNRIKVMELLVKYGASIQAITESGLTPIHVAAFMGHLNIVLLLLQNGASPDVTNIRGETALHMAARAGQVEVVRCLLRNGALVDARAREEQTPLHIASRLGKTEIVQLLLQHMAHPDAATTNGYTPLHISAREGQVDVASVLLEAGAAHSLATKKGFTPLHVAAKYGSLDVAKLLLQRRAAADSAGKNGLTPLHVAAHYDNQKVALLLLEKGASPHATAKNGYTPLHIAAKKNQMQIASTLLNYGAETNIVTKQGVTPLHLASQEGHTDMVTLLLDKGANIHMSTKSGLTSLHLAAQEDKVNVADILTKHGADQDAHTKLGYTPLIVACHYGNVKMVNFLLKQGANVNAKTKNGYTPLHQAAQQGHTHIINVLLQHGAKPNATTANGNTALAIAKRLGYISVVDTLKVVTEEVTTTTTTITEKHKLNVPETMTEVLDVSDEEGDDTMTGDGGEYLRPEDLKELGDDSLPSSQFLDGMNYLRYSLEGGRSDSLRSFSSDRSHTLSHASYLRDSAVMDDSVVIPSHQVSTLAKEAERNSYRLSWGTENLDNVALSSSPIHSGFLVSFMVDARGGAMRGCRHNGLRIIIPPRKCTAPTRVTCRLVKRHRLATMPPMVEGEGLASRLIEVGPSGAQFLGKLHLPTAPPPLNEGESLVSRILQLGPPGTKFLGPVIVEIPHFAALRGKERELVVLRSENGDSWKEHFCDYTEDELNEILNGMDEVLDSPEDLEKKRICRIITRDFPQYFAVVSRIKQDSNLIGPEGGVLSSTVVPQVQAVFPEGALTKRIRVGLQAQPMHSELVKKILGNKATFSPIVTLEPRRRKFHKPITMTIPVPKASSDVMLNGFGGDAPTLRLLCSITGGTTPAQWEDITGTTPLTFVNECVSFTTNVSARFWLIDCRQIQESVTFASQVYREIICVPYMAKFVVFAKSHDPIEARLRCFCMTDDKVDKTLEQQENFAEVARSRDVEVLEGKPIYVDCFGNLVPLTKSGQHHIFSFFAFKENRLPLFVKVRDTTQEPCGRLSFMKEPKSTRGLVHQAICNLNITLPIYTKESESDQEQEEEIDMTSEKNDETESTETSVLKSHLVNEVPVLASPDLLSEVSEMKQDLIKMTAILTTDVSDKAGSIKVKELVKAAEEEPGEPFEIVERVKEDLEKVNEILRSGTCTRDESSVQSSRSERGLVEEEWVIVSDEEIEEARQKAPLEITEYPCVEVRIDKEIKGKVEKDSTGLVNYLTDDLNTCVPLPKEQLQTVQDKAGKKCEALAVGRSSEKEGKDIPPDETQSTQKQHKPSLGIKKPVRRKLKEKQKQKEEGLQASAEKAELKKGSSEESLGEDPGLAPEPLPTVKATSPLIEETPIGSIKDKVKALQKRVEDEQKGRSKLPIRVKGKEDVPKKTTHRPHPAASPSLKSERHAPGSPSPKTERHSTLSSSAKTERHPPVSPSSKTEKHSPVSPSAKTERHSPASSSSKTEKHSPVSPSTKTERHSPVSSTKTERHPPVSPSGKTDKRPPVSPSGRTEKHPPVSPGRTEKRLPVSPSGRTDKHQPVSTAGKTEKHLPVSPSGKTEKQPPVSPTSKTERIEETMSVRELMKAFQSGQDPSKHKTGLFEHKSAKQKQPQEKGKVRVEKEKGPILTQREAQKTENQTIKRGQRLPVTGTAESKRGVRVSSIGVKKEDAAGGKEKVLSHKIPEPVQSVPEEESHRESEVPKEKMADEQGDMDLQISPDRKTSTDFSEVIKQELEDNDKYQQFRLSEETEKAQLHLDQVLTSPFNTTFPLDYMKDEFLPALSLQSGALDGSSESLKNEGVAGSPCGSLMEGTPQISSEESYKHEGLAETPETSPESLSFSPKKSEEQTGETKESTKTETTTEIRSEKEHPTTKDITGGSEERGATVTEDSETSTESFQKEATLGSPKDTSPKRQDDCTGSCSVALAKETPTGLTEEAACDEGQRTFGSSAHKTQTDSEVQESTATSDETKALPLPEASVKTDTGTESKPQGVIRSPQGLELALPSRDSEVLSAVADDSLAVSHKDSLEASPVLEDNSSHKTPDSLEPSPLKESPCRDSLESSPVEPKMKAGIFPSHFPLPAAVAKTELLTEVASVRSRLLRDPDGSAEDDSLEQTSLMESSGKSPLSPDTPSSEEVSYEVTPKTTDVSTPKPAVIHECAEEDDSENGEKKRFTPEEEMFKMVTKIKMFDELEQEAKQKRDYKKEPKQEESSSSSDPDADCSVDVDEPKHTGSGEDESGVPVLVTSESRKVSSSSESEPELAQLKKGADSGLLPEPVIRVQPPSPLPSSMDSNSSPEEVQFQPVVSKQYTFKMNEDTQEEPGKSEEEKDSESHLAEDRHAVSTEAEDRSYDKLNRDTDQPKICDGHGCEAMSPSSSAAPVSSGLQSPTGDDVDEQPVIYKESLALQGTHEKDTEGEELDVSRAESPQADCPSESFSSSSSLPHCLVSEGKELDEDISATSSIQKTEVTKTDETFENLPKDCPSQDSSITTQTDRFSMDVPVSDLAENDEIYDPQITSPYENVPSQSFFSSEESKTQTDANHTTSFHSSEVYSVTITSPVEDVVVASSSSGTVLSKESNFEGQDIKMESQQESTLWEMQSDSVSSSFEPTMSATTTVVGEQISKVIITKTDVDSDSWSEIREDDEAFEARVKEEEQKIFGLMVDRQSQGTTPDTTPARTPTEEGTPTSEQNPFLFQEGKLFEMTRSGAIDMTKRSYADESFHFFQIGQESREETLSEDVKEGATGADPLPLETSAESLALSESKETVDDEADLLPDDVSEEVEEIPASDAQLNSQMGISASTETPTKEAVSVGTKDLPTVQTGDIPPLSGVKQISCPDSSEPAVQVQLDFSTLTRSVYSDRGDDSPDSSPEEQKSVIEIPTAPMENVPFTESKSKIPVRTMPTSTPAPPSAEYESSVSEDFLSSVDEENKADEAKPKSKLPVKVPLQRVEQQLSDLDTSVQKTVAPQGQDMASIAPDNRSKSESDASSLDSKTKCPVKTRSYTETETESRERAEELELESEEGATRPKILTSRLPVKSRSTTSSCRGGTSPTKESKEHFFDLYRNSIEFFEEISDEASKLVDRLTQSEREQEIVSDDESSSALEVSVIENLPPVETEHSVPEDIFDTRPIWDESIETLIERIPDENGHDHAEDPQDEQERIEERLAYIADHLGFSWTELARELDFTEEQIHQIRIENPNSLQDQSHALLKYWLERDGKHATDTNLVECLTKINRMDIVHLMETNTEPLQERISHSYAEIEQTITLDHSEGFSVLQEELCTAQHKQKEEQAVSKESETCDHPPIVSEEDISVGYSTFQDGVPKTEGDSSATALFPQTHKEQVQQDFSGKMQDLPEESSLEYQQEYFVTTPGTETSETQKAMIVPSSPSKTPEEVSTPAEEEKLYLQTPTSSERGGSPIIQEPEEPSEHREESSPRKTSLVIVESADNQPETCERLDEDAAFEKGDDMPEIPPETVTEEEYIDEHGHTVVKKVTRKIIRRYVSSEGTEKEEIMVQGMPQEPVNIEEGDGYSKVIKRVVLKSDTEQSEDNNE
# Sequence of UniProt Q9UI12 (Q9UI12 whole entry, looked up): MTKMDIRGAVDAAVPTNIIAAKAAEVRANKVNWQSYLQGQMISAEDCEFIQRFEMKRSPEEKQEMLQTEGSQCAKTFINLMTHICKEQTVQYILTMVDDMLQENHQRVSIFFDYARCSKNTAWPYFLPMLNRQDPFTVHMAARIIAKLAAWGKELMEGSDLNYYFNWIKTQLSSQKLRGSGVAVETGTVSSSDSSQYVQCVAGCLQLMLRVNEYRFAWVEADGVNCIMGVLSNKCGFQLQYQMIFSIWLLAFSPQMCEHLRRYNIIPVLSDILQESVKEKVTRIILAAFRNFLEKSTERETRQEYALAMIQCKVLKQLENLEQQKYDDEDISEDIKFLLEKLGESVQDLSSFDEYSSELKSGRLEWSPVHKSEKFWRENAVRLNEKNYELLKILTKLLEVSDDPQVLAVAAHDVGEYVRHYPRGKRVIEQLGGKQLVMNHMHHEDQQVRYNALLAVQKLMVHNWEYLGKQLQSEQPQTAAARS
Target,log2 fold change (saracatinib),log2 fold change (sotrastaurin),log2 fold change (alvocidib),log2 fold change (Tubastatin A),log2 fold change [1],log2 fold change (defactinib),log2 fold change (rucaparib),log2 fold change [2],log2 fold change (encorafenib),log2 fold change [3],log2 fold change [4],log2 fold change (filanesib),log2 fold change (zotarolimus),log2 fold change (idasanutlin),log2 fold change (alisertib),log2 fold change [5],log2 fold change (gefitinib),log2 fold change [6],log2 fold change (lapatinib),log2 fold change (pictilisib)
ARFRP1 (UniProt Q13795),0.108,-0.035,-0.008,-0.059,0.037,0.01,0.033,0.031,-0.027,-0.137,0.127,-0.261 (active),0.02,-0.168,0.111,0.039,-0.016,-0.024,0.071,0.168
ARL6IP4 (UniProt Q66PJ3),-0.026,0.023,-0.024,-0.024,-0.05,-0.038,0.01,-0.002,-0.059,0.016,-0.025,0.023,0.014,0.172,-0.053,0.002,-0.039,0.05,-0.023,-0.007
ALDH2 (UniProt P05091),0.007,-0.099,-0.04,-0.032,0.078,-0.055,-0.099,0.026,0.013,-0.03,-0.011,-0.142,0.055,-0.104,0.015,-0.006,0.028,0.069,-0.02,0.043
AK6 (UniProt Q9Y3D8),-0.154,-0.121,-0.045,0.03,0.018,-0.095,0.092,-0.053,0.095,-0.09,0.009,-0.052,0.003,0.012,-0.035,0.053,0.03,0.006,-0.049,-0.01
AGPAT1 (UniProt Q99943),-0.009,0.045,0.002,-0.004,0.074,-0.079,-0.109,-0.011,0.039,0.003,-0.004,0.001,-0.048,-0.059,-0.081,0.176,0.028,0.021,0.074,0.017
BECN1 (UniProt Q14457),0.013,-0.038,-0.262,-0.065,-0.029,-0.054,-0.014,-0.013,0.001,0.018,0.094,-0.005,-0.142,-0.159,-0.081,0.117,0,-0.045,0.008,0.086
ANK2 (UniProt Q01484),0.24,0.05,-0.013,-0.122,0.05,-0.057,-0.019,-0.095,-0.106,-0.041,-0.054,-0.052,-0.05,0.083,-0.076,-0.04,-0.062,0.048,-0.013,0.532 (active)
ACAP2 (UniProt Q15057),-0.02,-0.029,-0.068,0.001,0.031,-0.032,-0.016,-0.04,0.062,-0.026,-0.001,0.119,0.01,-0.047,0.011,0.283 (active),0.02,0.014,0.015,-0.059
ACADM isoform 2 (UniProt P11310),0.031,0.274 (active),-0.006,-0.03,0.019,-0.016,-0.024,0.083,-0.016,0.004,0.039,-0.036,0.014,-0.039,-0.055,0.039,0.017,0.046,0.001,0.029
ATOX1 (UniProt O00244),-0.042,-0.054,-0.106,0.062,0.001,-0.117,-0.09,-0.046,0.047,-0.105,0.471 (active),-0.122,0.113,-0.096,-0.062,-0.388,-0.036,-0.07,0.314,-0.015
ADD2 (UniProt P35612),0.049,-0.004,-0.031,-0.025,-0.033,-0.051,-0.012,0.001,-0.025,-0.003,0.047,0.015,-0.011,0.009,-0.081,0.065,0.003,0.02,-0.026,0.009
B4GALT1 (UniProt P15291),-0.017,-0.07,-0.117,0.063,0.023,0.066,0.013,-0.041,0.032,-0.084,-0.04,0.014,0.067,0,0.051,-0.037,0.022,0.021,0.042,0.128
AKAP8 (UniProt O43823),0.012,-0.021,0.112,0.002,-0.073,0.01,0.017,-0.126,0.037,0.008,0.026,0.035,-0.105,0.052,-0.046,-0.002,-0.049,0.067,0.014,0.101
ATP6V1H (UniProt Q9UI12),-0.047,-0.015,-0.065,0.046,-0.016,-0.042,0.016,0.054,0.016,-0.043,0.035,-0.106,0.055,-0.067,-0.1,-0.064,-0.121,-0.073,-0.009,-0.063
ARHGAP1 (UniProt Q07960),-0.015,-0.03,-0.057,0.044,-0.032,-0.046,0.005,-0.019,0.001,-0.014,-0.016,0.084,0.038,0.004,-0.011,0.152,0.005,-0.036,-0.035,0.024
BRAP (UniProt Q7Z569),-0.04,-0.198,-0.042,0.046,0.057,-0.087,0.076,-0.024,0.042,-0.064,0.062,0.02,0.01,0.028,-0.058,-0.108,0.053,-0.134,0.073,-0.055
